Rango-impB inh = qHTS Assay for Inhibitors of Rango (Ran-regulated importin-beta cargo) - Importin beta complex formation; Rango CFP/YFP FRET sensor + importin beta, 45 min; Potency, µM (doses to about 92.2 µM), without a hit: top-dose inhibition of complex formation; 340,000 compounds, 0.031% hits;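 note: potency is the fitted concentration of half-maximal effect; 0% = DMSO wells and 100% = buffer wells lacking importin beta; nearly all actives have a fitted effect of over 15% in size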
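FRET biosensor (snurportin 1 IBB flanked by EYFP and cerulean), 50 nM, with compound 5 min, then 0.125 microM importin beta in PBS, 1 mM DTT, 0.02% Tween-20, 0.1% BSA. CFP/YFP ratio read after 45 min at room temperature; pre-read flags interference.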
Rango release inh = qHTS Assay for Inhibitors of RanGTP induced Rango (Ran-regulated importin-beta cargo) - Importin beta complex dissociation | Snurportin-1 (Homo sapiens) + GTP-binding nuclear protein Ran (Homo sapiens) + Importin … | Biochemical FRET Rango-importin beta, RanGTP-induced dissociation | Potency, µM (highest dose often 46.1 µM), for the others: top-dose activity change, negative = inhibition | 340,000 compounds, 0.071% hits; note: potency is the fitted concentration of half-maximal effect; % of control where 0% means no effect; nearly all actives have a fitted effect of over 45% in size
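Compounds preincubate 5 min with complex of recombinant Rango and importin beta in PBS with 1 mM DTT. Ran (0.6 uM) loaded with 2 mM GTP plus 0.2 uM RCC1 starts dissociation; FRET is recorded 45 min later.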
DRD3 agonist = qHTS of D3 Dopamine Receptor Agonist: qHTS | D3R DiscoveRx beta-arrestin cells, luminescence, 90 min | 410,000 compounds, 0.58% hits | D(3) dopamine receptor (Homo sapiens), P35462 | AID 652048, 2013 | max activation, %; in the data active = max activation above about 30%; note: 0% is about no effect
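Agonist-mode cell screen: cells plated at 1500/well and incubated overnight at 37 °C, then exposed to library compounds for 90 min at 37 °C. Detection reagent was added for 30–60 min at room temperature, and luminescence was read.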
TSG101-PTAP inh = qHTS Assay for Iinhibitors of HIV-1 Budding by Blocking the Interaction of PTAP/TSG101; Tumor susceptibility gene 101 protein (Homo sapiens), Q99816; 340,000 tested, under 10 active; Potency, µM (top dose mostly 115 µM), inactives show top-dose activity change, negative = inhibition, actives largely listed as inhibitors; Fluorescence polarization, FITC-PTAP peptide / Tsg101 binding; AID 493005, 2010; active = well fitted inhibition curve with a large enough effect in the main read-out, with a control signal flat, not every such curve was filed as active; inconclusive = small, poorly fitted or top-dose-only effect, or effect the other way, or a change in a side signal; inactive = no such curve, though single readings can be large or run the other way; note: potency is the fitted concentration of half-maximal effect; % of control where 0% means no effect
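Fluorescence anisotropy tracks displacement of a FITC-tagged PTAP peptide (50 nM) from the Tsg101 binding domain (10 uM), following a 20 min room-temperature incubation at pH 7.5.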
Mm-Cpn inhibitor = Inhibitors of TCP-1 ring complex (TRiC) of Methanococcus maripaludis (MmCpn): qHTS. Chaperonin Mm-Cpn (Methanococcus maripaludis). purified Mm-Cpn ATPase, ADP Transcreener TR-FRET. Potency, µM (doses to about 76.9 µM), for inactives: at the highest dose activity, negative = inhibition, actives largely listed as inhibitors. 330,000 compounds, 0.031% hits; active = well fitted inhibition curve with a large enough effect; inconclusive = small, poorly fitted or top-dose-only effect; note: potency is the fitted concentration of half-maximal effect; % is set by controls: 0 for no effect and ±100 for the full control effect; nearly all actives have a fitted effect of over 80% in size
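Quantitative HTS used 25 nM Mm-CPN and 10 uM ATP in magnesium/KCl Tris buffer, pH 7.4, with 1 mM DTT. Hydrolysis ran 30 min at 37°C; ADP was read by HTRF.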
DRD3 antagonist = qHTS of D3 Dopamine Receptor Antagonist: qHTS; D3R cells, DiscoveRx beta-arrestin luminescence, antagonist mode; active compounds read low; max response, negative = inhibition, %; D(3) dopamine receptor (Homo sapiens), P35462; 360,000 compounds, 2.5% hits; in the data active = max response below about -50%; inconclusive = no clear call, values can overlap the other calls; note: % is set by controls: 0 for no effect and ±100 for the full control effect
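Cells plated overnight at 1500 cells/well, then exposed to library compounds with dopamine controls for 90 minutes at 37 degrees C. DiscoveRx reagent added for 30–60 minutes at room temperature; luminescence read, quantitative HTS format.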
Numbers without * were called inactive; u = inconclusive; x = no result shown. In the library only some 2.9% were active in any assay of this set; here they are far more common. Unless noted, calls come from the whole dose curve.

SMILES	Rango-impB inh	Rango release inh	DRD3 agonist	TSG101-PTAP inh	Mm-Cpn inhibitor	DRD3 antagonist
Cc1cccc(-c2nc3scc(CCNS(=O)(=O)c4ccc(F)cc4C)n3n2)c1	x	x	-14	x	x	x
CC[C@@H](C)[C@@H](N)C1=N[C@H](C(=O)N[C@@H](CC(C)C)C(=O)N[C@@H](CCC(=O)O)C(=O)N[C@@H](C(=O)N[C@@H]2CCCCNC(=O)[C@@H](CC(N)=O)NC(=O)[C@@H](CC(=O)O)NC(=O)[C@@H](Cc3cnc[nH]3)NC(=O)[C@@H](Cc3ccccc3)NC(=O)[C@@H]([C@H](C)CC)NC(=O)[C@@H](CCCN)NC2=O)[C@@H](C)CC)CS1	x	x	16	x	x	x
O=C(CCC(=O)Nc1ccc(F)cc1)N/N=C/c1ccc(O)cc1O	u	u	1	0%	0%	3
O=C(NCCCN1CCN(c2cccc(Cl)c2)CC1)C1(S(=O)(=O)c2ccc(Cl)cc2)CC1	1%	-1%	11	-11%	0%	-57*
COc1ccc(-c2nnc(SCC(=O)Nc3ccc(Cl)cc3)n2C)cc1	2%	8%	-6	-6%	2%	-57*
C/C(=N\Nc1nc(C)cc(-c2ccccc2)n1)c1ccc(F)cc1	-5%	-4%	1	-3%	-3%	-5
COc1ccc(NC(=O)c2ccc3c(=O)n4nc(Nc5ccccc5C)sc4nc3c2)cc1Cl	x	x	2	x	x	x
Cc1ccc(C(CC(=O)NCC2(c3ccccc3)CCCC2)c2ccccc2)c(O)c1 (stereo unspecified)	x	x	4	x	x	x
CC1CCCN(C/C=C/c2ccccc2[N+](=O)[O-])C1 (stereo unspecified)	-2%	10%	-50	2%	1%	-91*
Cc1nc2nncn2c(N2CCN(c3ccccc3)CC2)c1C	x	x	1	x	x	x
CCCc1nc2oc3c(NCCCN(C)C)ncnc3c2c2c1CCCC2	0%	1%	-11	-12%	2%	-15
CC(C)(C)C(=O)NC1=NN(c2c(Cl)cc(Cl)cc2Cl)C(=O)C1	8%	10%	-4	-2%	2%	-59*
O=C(Oc1cccc2cccnc12)c1cccc(N2C(=O)C3C4CCC(C4)C3C2=O)c1 (stereo unspecified)	-3%	-12%	-11	-5%	-2%	-88*
CCn1nc(-c2ccccc2)c(-c2ccccc2)c(C(=O)Nc2ccccc2C(N)=O)c1=O	x	x	1	x	x	x
CCCn1c2ccccc2c2cnn(CC(=O)NCCc3ccc(OC)cc3OC)c(=O)c21	x	x	2	x	x	x
CCCn1c(C(C)Nc2nc(-c3cccc(Br)c3)cs2)nc2ccccc21 (stereo unspecified)	-1%	6%	31*	-6%	0%	14
CCCN1CCN(C(=O)c2noc3c2COc2ccc(C)cc2-3)CC1	3%	-13%	0	-3%	0%	-64*
COc1ccc(-c2cc(C(F)(F)F)nc(SCC(=O)N3CCCCC3C)n2)cc1OC (stereo unspecified)	x	x	15	x	x	x
O=C(Nc1ccccc1)N1CCN(Cc2ccc(Cl)cc2)CC1	1%	-12%	-4	-1%	2%	10
COc1ccc2cc3cc(C(=O)NCc4ccco4)oc3nc2c1	-3%	-11%	-2	-4%	-3%	-19
Cc1cc(C)cc(NCc2nnc3n2CCCCC3)c1	x	x	6	x	x	x
Cc1cc(Cl)c(OCCCNCc2ccccc2)c(Br)c1	-3%	-20%	-11	-6%	-18%	-62*
O=C(c1ccc([N+](=O)[O-])cc1)N1c2ncnn2C2(CCCCC2)[C@@H]2CCCC[C@@H]21	x	x	-11	x	x	x
O=c1c2cc(F)ccc2sn1-c1ccc(F)cc1	0%	0%	-2	-1%	-8%	2
COc1ccc2c(-c3ccc(OCCN4CCOCC4)cc3)c(-c3ccccc3OC)sc2c1	-2%	0%	-43	-5%	32µM*	-7
SMILES	Rango-impB inh	Rango release inh	DRD3 agonist	TSG101-PTAP inh	Mm-Cpn inhibitor	DRD3 antagonist
CCOc1ccc(N(CC(=O)Nc2cccc(F)c2)S(=O)(=O)c2c(C)noc2C)cc1	-3%	9%	5	-1%	2%	4
Cc1ccc(S(=O)(=O)NC(=O)COc2cc(C)ccc2C(C)C)cc1	u	14%	-7	1%	0%	-55*
CCOC(=O)N1CCC(NC(=O)c2cc(C)c3c(C)nn(-c4ccccc4)c3n2)CC1	-5%	14%	46*	-1%	0%	3
Cc1cccc(N2CCN(CC(O)COc3ccc(Cl)cc3)CC2)c1 (stereo unspecified)	3%	1%	3	0%	0%	-80*
NC(=S)Nc1cc2ccccc2c2ccccc12	4%	-6%	-3	-4%	-2%	-64*
O=C(NCCc1ccccc1)C1(c2ccccc2)CCCC1	4%	-8%	-4	0%	-2%	-2
C[C@@]12CCC3[C@@](CCC4[C@@]3(C)CCC[C@@]4(C)C(=O)N3CCOCC3)(CC1=O)C2 (stereo partly specified)	u	-18%	31*	-2%	0%	5
Cc1ccnc(NC(=S)NC(=O)/C=C/c2ccco2)c1	-2%	-8%	2	0%	-2%	-51*
CC(/C=N/Nc1nc(N2CCCCC2)nc(N2CCCCC2)n1)=C\c1ccccc1	u	1%	39*	-3%	0%	-18
O=c1c2ccccc2[nH]c(=S)n1Cc1cccnc1	-1%	-18%	-1	-8%	-1%	-20
CCc1cccc(NC(=O)Cn2nc(-c3ccc(OC)cc3)ccc2=O)c1	x	x	6	x	x	x
O=C(Cn1c(C(=O)NCC2CCCO2)cc2sccc21)c1ccccc1 (stereo unspecified)	0%	2%	8	-7%	1%	12
NNc1nc(-c2ccccc2)cc(-c2ccccc2O)n1	2%	-12%	-86	-6%	-2%	-100*
C[C@H](NC(=O)c1nc[nH]c1C(=O)N1CCNCC1)C(=O)OC(C)(C)C	0%	-20%	11	2%	-1%	4
O=C(CN1C(=O)COc2ccc(S(=O)(=O)N3CCCC3)cc21)N1CCN(c2ccccc2F)CC1	x	x	2	x	x	x
Cc1c(C(=O)NCc2ccc(F)cc2)sc(=O)n1Cc1ccc(Cl)c(Cl)c1	x	x	-9	x	x	-74*
CCC(CC)C(=O)Nc1ccc2nc(SCC(=O)N3c4ccccc4CC3C)sc2c1 (stereo unspecified)	x	x	19	x	x	x
CCOC(=O)C1CCCN(C(=O)Cn2cnc3c2c(=O)n(C)c(=O)n3C)C1 (stereo unspecified)	1%	-12%	32*	-4%	-1%	15

Source: PubChem (National Center for Advancing Translational Sciences (NCATS))
